Screening data from PubChem.
Rows were chosen to be rich in hits. Some 3.5% of all compounds tested hit in one or more screens of this group.
BoNT F protease – BoNT F light chain protease inhibition; Multiplex microsphere protease cleavage assay, flow cytometry; 360,000 compounds, 0.22% hits; AID 588497; inhibition, % at 10 µM; in the data active means inhibition above about 35%, passing the limit was not always enough; inconclusive means no clear call, values can overlap the other calls
Autofluor counter – flagged as autofluorescent in microsphere protease counterscreen. compound autofluorescence counterscreen, microsphere flow cytometry; stronger effect = higher value. fluorescence intensity (test concentration not listed). 360,000 compounds, 3.1% hits; in the data active means fluorescence intensity above about 16000; inconclusive means no clear call, values can overlap the other calls
Anthrax LF prot – blocks Bacillus anthracis lethal factor protease | multiplex microsphere protease cleavage assay, LF | inhibition, % at 10 µM | 360,000 compounds, 0.12% hits | AID 588501
BoNT-A LC inh2 – inhibitors of Botulinum neurotoxin A light chain protease; multiplex microsphere protease substrate cleavage, flow cytometry; inhibition, % at 10 µM; 360,000 compounds, 0.17% hits
BJeLR viability – kills HRASV12-expressing BJeLR cells | BJeLR (HRASV12) viability, CellTiter-Glo ATP luminescence, 48 h | inhibition, % (no concentration beside the values) | 300,000 compounds, 0.17% hits | AID 1554; in the data active means inhibition above about 50%; inconclusive means no clear call, values can overlap the other calls
Large screens that a line does not name were inactive. Unless noted, no stated cut-off is given here; in the data, active means inhibition above about 30%; inconclusive means no clear call, values can overlap the other calls; inactive means below that.

CCOC(=O)C1=C(C)NC2=C(C(=O)C(C(=O)OC)C(C)C2)C1c1ccc(OC)c(O)c1 (stereo unspecified)	Autofluor counter 23122, BoNT-A LC inh2 inconclusive
O=C(Nc1ccccc1)c1cc(C2COCCN2C(=O)CCCc2ccccc2)on1 (stereo unspecified)	none (no result: BJeLR viability)
CCOC(=O)C1C(c2ccccc2Cl)NC(=O)N(C)C1(O)C(F)(F)F (stereo unspecified)	Autofluor counter 16952
C=CCn1c(C)nc2c(cnn2-c2ccccc2)c1=O	none
Cc1ccc(NC(=O)[C@H](Cc2c[nH]c3ccccc23)NC(=O)[C@@H]2Cc3ccccc3CN2)c(C)c1	BJeLR viability 65.2
NC(=O)CC(NC(=O)c1cccc(Br)c1)c1ccc(N2CCCCCC2)c([N+](=O)[O-])c1 (stereo unspecified)	none
COc1cccc(CNC(=O)[C@@H]2CCCN2C(=O)[C@@H]2CCCN2S(=O)(=O)c2ccc(OC)c(C)c2)c1	none (no result: BJeLR viability)
Cc1nc2scc(-c3ccc(C(C)(C)C)cc3)c2c(=O)n1N	none
O=c1cc(C(F)(F)F)nc(-c2ccccc2)[nH]1	Autofluor counter 21831, BoNT-A LC inh2 inconclusive
C[C@H](CO)N1C[C@H](C)[C@H](CN(C)S(=O)(=O)c2ccc3ccccc3c2)OCc2cnnn2CCCC1=O	none (no result: BJeLR viability)
COc1ccc2c(C)cc(SCC#N)nc2c1	Autofluor counter 16543
Cc1ccc(C(=O)c2cc([N+](=O)[O-])ccc2N2CCOCC2)cc1	none
O=C1O[C@@H](c2ccccc2)C[C@@H](O)[C@H](O)CCCc2ccccc21	none (no result: BJeLR viability)
CC1=C(C(=O)N2CCCCCC2)CC(CC(=O)NC2CC2)C(=O)N1Cc1ccccc1 (stereo unspecified)	none (no result: BJeLR viability)
COc1cc(C(=O)NCCC2=CCCCC2)cc(OC)c1OC	Autofluor counter 22928
COc1ccc(C)cc1NC(=O)COCC(=O)O	Autofluor counter 20410
CCOC(=O)c1cc2c(C)n(-c3ccc(OCC)cc3)c(C)c2ccc1=O	none (no result: BoNT F protease, Autofluor counter, Anthrax LF prot, BoNT-A LC inh2)
COC(=O)[C@H](CC(C)C)NC(=O)NC1CCCc2ccccc21 (stereo partly specified)	none
O=C(Nc1ccccc1C(=O)NCc1ccccc1)c1ccccc1Br	none
Cc1ccc(SCc2cc(=O)[nH]c(Nc3nc(C)c4cccc(C)c4n3)n2)cc1	Autofluor counter 22617
CC1CC(C)CN(C(=O)c2ccc3c(=O)n(Cc4ccc5c(c4)OCO5)c(=S)[nH]c3c2)C1 (stereo unspecified)	Autofluor counter inconclusive
N#Cc1cc2c(nc1SCC(=O)O)CCCCC2	none
Cc1ccc(-n2c3c(c(=O)[nH]c2=O)C(NS(=O)(=O)c2ccc(C)cc2)(C(F)(F)F)C(=O)N3)cc1 (stereo unspecified)	none
NC(=O)c1sc2nnc(-c3ccccc3)c(-c3ccccc3)c2c1N	BoNT F protease inconclusive, Autofluor counter 17320
CCOc1ccccc1NC(=O)c1cc(Cl)ccc1NC(=O)c1ccco1	Autofluor counter 17027
Fc1ccc(CN2CCCCCCC2)cc1F	Autofluor counter 16629
Cc1nc2ccccc2n1CC(=O)NCCN1CCCC1	none
CC(C)Cn1c(N)c(C(=O)CSc2nnc(-c3ccco3)n2C)c(=O)n(C)c1=O	none (no result: BJeLR viability)
CC(C)C(c1nnnn1C1CCCCC1)N1CCCc2ccccc21 (stereo unspecified)	none
COCCCn1c(SCC(=O)N2CCCCC2C)nnc1-c1ccco1 (stereo unspecified)	Autofluor counter 16205
CCn1[nH]c(=O)c(=Nc2c(C)n(C)n(-c3ccccc3)c2=O)cc1-c1ccc(Cl)cc1	Autofluor counter 22167
COCCCn1c(SCC(=O)NCc2ccco2)nc2sc3c(c2c1=O)CCC3	Autofluor counter 19443
COc1ccc(/C=N/N2CCN(c3ccncc3S(=O)(=O)N3CCCCC3)CC2)cc1	none
O=C(CN1CCCCCCC1)N/N=C/c1ccccc1F	none
CCC(CC)C(=O)Nc1cccc(C(=O)NCCc2ccc(S(N)(=O)=O)cc2)c1	Autofluor counter 23028
CCOc1ccc(/C(O)=C2\C(=O)C(=O)N(CCOCCO)C2c2ccccc2OC)cc1 (stereo unspecified)	Autofluor counter 23386, BoNT-A LC inh2 inconclusive
CSc1ccc(C(O)c2ncc(-c3ccccc3Cl)[nH]2)cc1 (stereo unspecified)	none (no result: BJeLR viability)
CCOC(=O)c1c(NC(C)=O)sc2c(O)cccc12	Autofluor counter 21384
c1ccc(SC23CCCCN(CCC2)[C@]32CO2)cc1 (stereo partly specified)	none (no result: BJeLR viability)
Cc1cc(C(=O)N2CCN(c3ncccn3)CC2)sc1-c1ccccc1	Autofluor counter 24354, BoNT-A LC inh2 inconclusive
CC1CCc2sc(C(=O)NCc3ccc(F)cc3)cc2C1 (stereo unspecified)	Autofluor counter 24108, BoNT-A LC inh2 inconclusive
COc1ccc(CN2CCN(c3cccc(C)c3C)CC2)cc1OC	Autofluor counter 17421
CCOC(=O)N1CCN(S(=O)(=O)c2ccc3c(c2)oc(=O)n3C)CC1	none
Cc1cc(NC(=O)COC(=O)CSCc2ccc(Cl)c(Cl)c2)no1	Autofluor counter 22915, BoNT-A LC inh2 inconclusive
Cc1noc(C)c1CSCC(=O)N1CCN(c2ccc(F)cc2)CC1	Autofluor counter 16984
O=C(Nc1ccc(N2CCCCC2)cc1)c1ccc2c(c1)OCCO2	Autofluor counter 23082, BoNT-A LC inh2 inconclusive
O=C(NNC(=O)c1ccncc1)NC1CCCCC1	none
COC(=O)c1c(C)n(Cc2ccco2)c2ccc(O)cc12	Autofluor counter 24915
CC(=O)c1cc(F)c(N2CCN(c3ccc([N+](=O)[O-])cc3F)CC2)cc1C	Autofluor counter 20270
Cc1cc(/C=N/NC(=O)c2cccs2)c(C)n1-c1cnccn1	BoNT F protease 47.3
Cc1cc(NC(=O)CSCC(=O)N(C)Cc2ccc(Cl)c(Cl)c2)no1	none
O=C(CC[C@H]1O[C@@H](n2cnc3c(NC(=O)c4ccccc4)ncnc32)[C@H](O)[C@@H]1O)NCc1ccc2c(c1)OCO2	none (no result: BJeLR viability)
CCOC(=O)C1=CCC(c2cccc(C)c2)N(S(=O)(=O)c2ccc(C)cc2)C1 (stereo unspecified)	none (no result: BJeLR viability)
CS(=O)(=O)Nc1ccc(C(=O)NCCC2=CCCCC2)cc1	Autofluor counter 24230, BoNT-A LC inh2 inconclusive
Cc1nc(-c2cccnc2)sc1C(N)=O	Autofluor counter 16867
COc1ccc2[nH]c(=O)c(CN(C(=O)c3cccnc3)c3ccc(C)cc3C)cc2c1	none
COc1ccc2sc(NC(=O)CC(C)C)nc2c1	Autofluor counter 20332
CN1CCN(C(=O)c2ccc3c(=O)n(Cc4ccc(Cl)cc4)c(=S)[nH]c3c2)CC1	Autofluor counter 20632
O=C(Oc1c(CN2CCOCC2)cc(Cl)c2cccnc12)c1ccc(F)cc1	Autofluor counter 22240
CCOC(=O)C1(C)CCN1C(=O)c1ccc(C(C)(C)C)cc1 (stereo unspecified)	none (no result: BJeLR viability)
